{"source": "PubChem BioAssay (NCATS)", "note": "Results filed as inconclusive are left out. The source made the active and inactive calls. Calls follow the shape of the dose curve; as a rule, active = well fitted cell-killing curve with a large enough effect; inconclusive = small, poorly fitted or top-dose-only effect, or effect the other way; inactive = no such curve, though single readings can be large or run the other way. Potency is read from the fitted curve at half-maximal effect."}
{"assay": "Quantitative High-Throughput drug screen in 47 multiple myeloma cell lines against the NCATS MIPE library collection: U266_ATCC cell viability assay (AID 1919864); also: nearly all actives have a fitted effect of over 35% in size", "conditions": "U266 myeloma viability, CellTiter-Glo ATP luminescence, 48 h; series mostly up to 45.8 µM", "text": "PI: Beverly A. Mock Ph.D.\nLaboratory of Cancer Biology and Genetics,\nCenter for Cancer Research, National Cancer Institute,\nNational Institute of Health, Bethesda, Maryland\nDrug resistance and disease progression are common in multiple myeloma (MM) patients, underscoring the need for new therapeutic combinations. […] We hypothesized that effective combinations would reduce MYC expression and enhance p16 activity. […] These preclinical data identify potentially useful drug combinations for evaluation in drug-resistant MM and reveal potential mechanisms of combined drug sensitivity.\nDescribed herein is the primary MIPE qHTS used to cherrypick compounds. Validated compounds were then further tested for potential synergistic activiy.\n[1] Peat TJ, Gaikwad SM, Dubois W, Gyabaah-Kessie N, Zhang S, Gorjifard S, Phyo Z, Andres M, Hughitt VK, Simpson RM, Miller MA, Girvin AT, Taylor A, Williams D, D'Antonio N, Zhang Y, Rajagopalan A, Flietner E, Wilson K, Zhang X, Shinn P, Klumpp-Thomas C, McKnight C, Itkin Z, Chen L, Kazandijian D, Zhang J, Michalowski AM, Simmons JK, Keats J, Thomas CJ, Mock BA. Drug combinations identified by high-throughput screening promote cell cycle transition and upregulate Smad pathways in myeloma. Cancer Lett. 2023 Aug 1;568:216284. doi: 10.1016/j.canlet.2023.216284. Epub 2023 Jun 24. PMID: 37356470; PMCID: PMC10408729.\nSEQUENCE No. (e.g., 1, 2, 3, etc.); […] (e.g., Cells, Incubation, Reagent, etc.); VALUE and DESCRIPTION.\n1; Cells; 5 uL; white, solid bottom 1536-well Greiner assay plate.\n2; Compounds; 23 nL; Kalypsis pin tool (Wako USA) equipped with a 1536-well pin head to transfer to the assay plates.\n3; Incubation; 48 hours; 37C incubation.\n4; Reagent;5uL; CellTiter Glo (Promega).\n5; Detector; 425V; Luminescence; Viewlux PerkinElmer.\nNOTES (numbers refer to Sequence numbers above)\n1. The cell-based screening methods employed in this study were like those previously published. Briefly, the corresponding myeloma cell lines were screened in 1,536-well plates with 500 cells, 5-uL per well for inhibition of cell viability (assessed by measuring ATP levels with CellTiterGlo).\n2. NCATS MIPE 4.0 library of approved and investigational drugs were added using the Kalypsis pin tool. Wells treated with DMSO only for 100% viability and media only for 0% viability were used as controls.\n3. The assay plates were covered and incubated for 48 hours in a 37C, 5% CO2 incubator with controlled humidity.\n4. After 48 hours, CellTilter-GloTM luminescent substrate mix (Promega) reagent was added to the assay plate and plates we incubated for 5 min at room temperature.\n5. Signal was measured as median relative luminescence units on a ViewLux (PerkinElmer) multiplate reader.\n[1] Heske CM, Davis MI, Baumgart JT, Wilson K, Gormally MV, Chen L, Zhang X, Ceribelli M, Duveau DY, Guha R, Ferrer M, Arnaldez FI, Ji J, Tran HL, Zhang Y, Mendoza A, Helman LJ, Thomas CJ. Matrix Screen Identifies Synergistic Combination of PARP Inhibitors and Nicotinamide Phosphoribosyltransferase (NAMPT) Inhibitors in Ewing Sarcoma. Clin Cancer Res. 2017 Dec 1;23(23):7301-7311. doi: 10.1158/1078-0432.CCR-17-1121. Epub 2017 Sep 12. PMID: 28899971; PMCID: PMC6636827."}
{"smiles": "CN(C)Cc1c(C(=O)NCCOc2ccc(C(=O)NO)cc2)oc2ccccc12", "Potency": "1.18 µM (active)"}
{"smiles": "COc1c(N2C[C@@H]3CCCN[C@H]3C2)c(F)cc2c(=O)c(C(=O)O)cn(C3CC3)c12", "Potency": "inactive"}
{"smiles": "CCOc1cc2ncc(C#N)c(Nc3ccc(F)c(Cl)c3)c2cc1NC(=O)C=CCN(C)C", "Potency": "18.7 µM (active)"}
{"smiles": "O=c1[nH]nc(Sc2ncc([N+](=O)[O-])s2)n1-c1ccc2c(c1)OCCO2", "Potency": "2.64 µM (active)"}
{"smiles": "C[C@@H](Oc1cc(-n2cnc3ccc(CN4CCN(C)CC4)cc32)sc1C(N)=O)c1ccccc1C(F)(F)F", "Potency": "16.6 µM (active)"}
{"smiles": "CC(C)c1ccc(Cn2ccc3c4c(N)nc(NC5CC5)nc4ccc32)cc1", "Potency": "13.2 µM (active)"}
{"smiles": "O=C(C=Cc1cccc(S(=O)(=O)Nc2ccccc2)c1)NO", "Potency": "2.7 µM (active)"}
{"smiles": "CC(C)CC(=O)Nc1n[nH]c2c1CN(C(=O)C1CCN(C)CC1)C2(C)C", "Potency": "1.87 µM (active)"}
{"smiles": "Nc1ccccc1NC(=O)c1ccc(CNC(=O)OCc2cccnc2)cc1", "Potency": "5.9 µM (active)"}
{"smiles": "CC(C)c1cc(C(=O)N2Cc3ccc(CN4CCN(C)CC4)cc3C2)c(O)cc1O", "Potency": "0.209 µM (active)"}
{"smiles": "CCCCCN(CCC12CC3CC(CC(C3)C1)C2)C(=O)NCCCc1ccncc1", "Potency": "14.8 µM (active)"}
{"smiles": "Cc1cc(Nc2cc(N3CCN(C)CC3)nc(C=Cc3ccccc3)n2)n[nH]1", "Potency": "38.2 µM (active)"}
{"smiles": "COc1cc(C(=O)N2CCC(N3CCN(C)CC3)CC2)ccc1Nc1ncc2c(n1)N(C)c1ccccc1C(=O)N2C", "Potency": "2.09 µM (active)"}
{"smiles": "COC(=O)Nc1ccc(-c2nc(N3CCOCC3)c3cnn(C4CCN(Cc5cccnc5)CC4)c3n2)cc1", "Potency": "18.7 µM (active)"}
{"smiles": "CNC(=O)c1ccc(-c2cnc3ncc(Cc4ccc5ncccc5c4)n3n2)cc1F", "Potency": "inactive"}
{"smiles": "COc1cc(C)c(Sc2cnc(NC(=O)c3ccc(CNC(C)C(C)C)cc3)s2)cc1C(=O)N1CCN(C(C)=O)CC1", "note": "(stereo not given)", "Potency": "23.5 µM (active)"}
{"smiles": "Cn1cncc1[C@@](N)(c1ccc(Cl)cc1)c1ccc2c(c1)c(-c1cccc(Cl)c1)cc(=O)n2C", "Potency": "23.5 µM (active)"}
{"smiles": "Cn1cc(-c2ccncc2)c(-c2ccc(OCc3ccc4ccccc4n3)cc2)n1", "Potency": "18.7 µM (active)"}
{"smiles": "Cc1nc(N)ncc1-c1nc(N2CCOCC2)c2sc(C(C)(C)O)cc2n1", "Potency": "5.26 µM (active)"}
{"smiles": "COc1cc2c(Oc3ccc4[nH]c(C)cc4c3F)ncnc2cc1OCCCN1CCCC1", "Potency": "26.4 µM (active)"}
{"smiles": "CC(C)[C@H](C(=O)Nc1ccc(C(=O)NO)cc1)c1ccccc1", "Potency": "0.935 µM (active)"}
{"smiles": "O=C(NC1CCNCC1)c1[nH]ncc1NC(=O)c1c(Cl)cccc1Cl", "Potency": "0.187 µM (active)"}
{"smiles": "Cn1c2ccccc2c2c3c(c4c5ccccc5n(CCC#N)c4c21)CNC3=O", "Potency": "4.69 µM (active)"}
{"smiles": "CC[C@H]1CN2CCc3cc(OC)c(OC)cc3[C@H]2C[C@@H]1C[C@@H]1NCCc2cc(OC)c(OC)cc21", "Potency": "0.0935 µM (active)"}
{"smiles": "Cc1ccc(CN2CCNCC2)cc1NC(=O)CNc1ccc(F)c(F)c1", "Potency": "29.6 µM (active)"}
{"smiles": "C[C@]12CC[C@H](O)CC1=CCC1C2CC[C@]2(C)C(n3cnc4ccccc43)=CCC12", "note": "(stereo not given in full)", "Potency": "inactive"}
{"smiles": "CC1COC2(CCN(c3nc(=O)c4cc(C(F)(F)F)cc([N+](=O)[O-])c4s3)CC2)O1", "note": "(stereo not given)", "Potency": "inactive"}
{"smiles": "Cc1ccc(C(N)=O)cc1Nc1nccc(-c2cn(C(C)C)c3cnccc23)n1", "Potency": "8.33 µM (active)"}
{"smiles": "CCCCc1nc2cc(C=CC(=O)NO)ccc2n1CCN(CC)CC", "Potency": "0.935 µM (active)"}
{"smiles": "O=C(c1cncc(Br)c1)N1CCC(N2CCCC2)CC1", "Potency": "inactive"}
{"smiles": "Cc1[nH]c2ccccc2c1CCNCc1ccc(C=CC(=O)NO)cc1", "Potency": "0.132 µM (active)"}
{"smiles": "Cn1c(=O)n(-c2ccc(C(C)(C)C#N)cc2)c2c3cc(-c4cnc5ccccc5c4)ccc3ncc21", "Potency": "4.18 µM (active)"}
{"smiles": "CN1CC[C@@H](c2c(O)cc(O)c3c(=O)cc(-c4ccccc4Cl)oc23)[C@@H](O)C1", "Potency": "0.166 µM (active)"}
{"smiles": "O=C(CCCCCCNC(=O)c1cnc(N(c2ccccc2)c2ccccc2)nc1)NO", "Potency": "9.35 µM (active)"}
{"smiles": "Nc1ccc(C(=O)c2cc3c(ccc4ccccc43)[nH]2)cc1", "Potency": "14.8 µM (active)"}
{"smiles": "O=C(O)C1(Cc2cccc(Nc3nccs3)n2)CCC(Oc2cccc(Cl)c2F)CC1", "note": "(stereo not given)", "Potency": "inactive"}
{"smiles": "CCS(=O)(=O)c1cccc(-c2cc(C(=O)NC3CCN(C)CC3)c(C)c3[nH]c4ncc(C)cc4c23)c1", "Potency": "0.935 µM (active)"}
{"smiles": "CNC(=O)c1ccccc1Nc1nc(Nc2ccc(N3CCOCC3)cc2OC)ncc1Cl", "Potency": "13.2 µM (active)"}
{"smiles": "Cc1c(CN2CCN(S(C)(=O)=O)CC2)sc2c(N3CCOCC3)nc(-c3cnc(N)nc3)nc12", "Potency": "0.118 µM (active)"}
{"smiles": "NC(=O)c1cccc2cn(-c3ccc([C@@H]4CCCNC4)cc3)nc12", "Potency": "inactive"}
